These results are taken from PubChem BioAssay AID1946 (Johns Hopkins Ion Channel Center, 2009).

The campaign covered roughly 2,400 compounds. About 180 (7.5%) were called active. The list comes from a sample in which actives are over-represented; it also holds similar structures and randomly drawn compounds. Unmarked numbers belong to inactive results.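 Rule for the calls: active = readout below zero, meaning a drop past 3 SD under the dofetilide-free negative control mean; inactive = the rest.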

Chain of Potassium voltage-gated channel subfamily KQT member 2 (Rattus norvegicus) (O88943 whole entry, looked up): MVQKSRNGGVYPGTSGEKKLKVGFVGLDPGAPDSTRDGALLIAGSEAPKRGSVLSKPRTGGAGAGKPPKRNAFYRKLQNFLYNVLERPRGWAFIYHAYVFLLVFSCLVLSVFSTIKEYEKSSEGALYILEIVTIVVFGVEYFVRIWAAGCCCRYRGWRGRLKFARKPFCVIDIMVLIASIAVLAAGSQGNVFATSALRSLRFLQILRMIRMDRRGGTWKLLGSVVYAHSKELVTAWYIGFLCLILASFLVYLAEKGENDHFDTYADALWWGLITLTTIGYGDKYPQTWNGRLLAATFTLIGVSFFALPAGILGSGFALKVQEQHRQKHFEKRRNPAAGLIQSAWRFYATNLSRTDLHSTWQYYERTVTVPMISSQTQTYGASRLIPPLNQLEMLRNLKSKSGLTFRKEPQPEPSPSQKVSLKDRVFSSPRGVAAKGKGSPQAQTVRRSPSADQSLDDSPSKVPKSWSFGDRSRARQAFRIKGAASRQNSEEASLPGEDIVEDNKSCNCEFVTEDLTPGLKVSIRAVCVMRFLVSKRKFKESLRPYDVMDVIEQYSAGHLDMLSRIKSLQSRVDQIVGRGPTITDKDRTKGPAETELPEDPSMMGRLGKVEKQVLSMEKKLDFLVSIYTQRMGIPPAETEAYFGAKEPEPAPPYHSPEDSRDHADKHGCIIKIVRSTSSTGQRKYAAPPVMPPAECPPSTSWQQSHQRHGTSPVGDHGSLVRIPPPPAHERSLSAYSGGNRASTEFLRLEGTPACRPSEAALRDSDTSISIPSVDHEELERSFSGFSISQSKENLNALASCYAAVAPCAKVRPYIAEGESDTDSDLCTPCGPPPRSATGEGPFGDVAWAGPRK

The assay addresses Potassium voltage-gated channel subfamily KQT member 2 (Rattus norvegicus) (UniProt O88943). The assay can be described thus: rat KCNQ2 channel inhibition by compounds alone, confirmation, counter-screen for hERG block protector project, cell-based, CHO, FluxOR thallium flux (AID 1946). The following applies: CHO-KCNQ2 cells, FluxOR thallium flux fluorescence; at 10 µM; active compounds read low; zero marks the 3-SD hit cutoff.
Regarding `O=C(c1ccc(Cl)c(S(=O)(=O)N2CCCC2)c1)N1CCN(c2ccccc2F)CC1`, the activity change vs negative control is 14.8%.
As for `CN1C(=O)/C(=N/OC(=O)c2ccccc2)c2ccccc21`, the figure is 8%; as for `S=c1nc(-c2ccccc2)[nH]n1-c1ccccc1`, 73.2%.
The figure for `CCc1c(C)sc(NC(=O)CN2CCN(C(=O)c3ccco3)CC2)c1C(=O)OC` is 44.4%; for `CC1Cc2ccccc2N1C(=S)NC(=O)C1(C)CC1(Cl)Cl` (stereo not drawn) it is 59.5%; for `CC(C)CNC(=S)NC(=O)c1ccc(Cl)cc1` it is 10.6%.
The figure for `O=c1c(-c2cccc3ccccc23)[n+]([O-])c2ccccc2n1O` is 27.4%.
Regarding `Cc1nc(NCCc2ccc(S(N)(=O)=O)cc2)c2c(C)c(C)sc2n1`, the activity change vs negative control is 15.2%.
Regarding `O=C(N/N=C/c1cc([N+](=O)[O-])ccc1O)c1ccc(COc2ccc3c(c2)CCC3)o1`, the activity change vs negative control was -19.7% (active).
Regarding `Cc1cc(C)cc(-n2ncc3c2CCCC3NC(=O)c2csnn2)c1` (stereo not drawn), the activity change vs negative control was -0.8% (active).
As for `O=C(NC(=S)Nc1cc(C(F)(F)F)ccc1N1CCOCC1)c1ccco1`, the figure is 11.7%; as for `COc1ccccc1C(=O)NNC(=O)C(=O)Nc1cccc(Cl)c1C`, 160%; as for `C=CCN(CC=C)C(=S)NC(=O)c1ccc(OC)cc1`, 31.6%.
As to `S=c1[nH]cnc2scc(-c3ccc(Br)cc3)c12`, the activity change vs negative control is 28.5%.
As for `COc1cccc(OC)c1C(=O)NC(=S)N1CCN(c2ccc(C(F)(F)F)cc2[N+](=O)[O-])CC1`, the figure is -6% (active); as for `Cc1ccc(NC(=O)C(=O)NNC(=O)c2cccs2)cc1`, 83.8%.
As for `CCOC(=O)c1sc(NC(=S)NC(=O)c2ccccc2)nc1C`, the figure is 20.3%; as for `CCOc1cc(N2CCOCC2)c(OCC)cc1NC(=O)Cn1nc(C)c([N+](=O)[O-])c1C`, 12.9%.
As for `CCOC(=O)c1c(O)c2ccccc2n(C)c1=O`, the figure is 17.5%; as for `CCOC(=O)NC(=S)Nc1ccc(C(C)(C)C)cc1`, 30.4%.
For `O=C(CNC(=O)c1ccccc1)NCc1ccc(Cl)cc1`, the activity change vs negative control is 10.8%.
As for `O=C(Nc1cccc(N=Cc2cc(Cl)cc(Br)c2O)c1)c1ccco1`, the figure is 53.8%; as for `O=C(O)Cn1cc(CN2CCOCC2)c2ccccc21`, 2.7%.
The figure for `CCOC(=O)Cc1csc(NC(=S)NC(=O)C(C)(C)C)n1` is 28.2%.
On to `O=C(CCCc1c[nH]c2ccccc12)Nc1ccc(S(=O)(=O)Nc2ncccn2)cc1`, for which the activity change vs negative control is -0.6% (active).
For the molecule `O=c1cc(-c2c(F)c(F)c(F)c(F)c2F)oc2ccccc12`, the activity change vs negative control was 41.6%.
The figure for `COc1ccc(NC(=O)N2CCN(c3ccc([N+](=O)[O-])cc3)CC2)cc1OC` is 8.2%.
Take `NC(=O)c1cccc(N=Cc2cc(Cl)cc(Cl)c2O)c1`: the activity change vs negative control was 43.3%.
